# Test results taken from PubChem BioAssay AID455 (Sanford-Burnham Center for Chemical Genomics, 2006).
# Screen size: about 10,000 compounds; about 20 (0.2%) were called active. The sample holds actives, similar compounds and a random draw of the others, so the mix is not that of the screen. Values without a mark were called inactive.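 Rule for the calls: active = a compound raising TNF-alpha-driven VCAM-1 surface staining, with its hit status upheld on visual or statistical review; inactive = the rest, including hits rejected on review.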
# Assay: boosters of cytokine-driven VCAM-1 levels – cell-based, plate reader, pooled HUVEC, TNFa stimulus (AID 455);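 for augmentation: 0% = TNFa plus DMSO wells and 100% = a visually confirmed top hit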
# Details: HUVEC TNFa-induced VCAM-1 immunofluorescence; active compounds read high, 100% set by best visually verified hit,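 tested at 5 µM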
row,Structure (SMILES),augmentation
1,CCCCNC(=O)Cn1c(=O)n(C)c2ccccc21,inactive
2,CCN(CC)c1ccc2c(C)c(-c3ccc(N)cc3)c(=O)oc2c1,inactive
3,COc1ccc(C(=O)Nc2nc(C)c(C(=O)N(C)C)s2)cc1OC,inactive
4,COc1ccc(S(=O)(=O)NCCOc2ccccc2)cc1OC,inactive
5,COc1cc2c(cc1OC)-c1cc(OCc3cccnc3)nc(=O)n1CC2,inactive
6,C=CCn1c(=O)[nH]c2cc(C(=O)N3CCN(c4cc(C)ccc4C)CC3)ccc2c1=O,inactive
7,O=C(c1ccccc1)c1ccc2nc[nH]c2c1,inactive
8,Cc1c(Cl)cccc1N1C(=O)c2ccccc2C1=O,inactive
9,CC(=O)N1C(=O)C2(C(C#N)=C(N)Oc3cc(C)oc(=O)c32)c2ccccc21 (stereo unspecified),inactive
10,COc1ccc(CCN2C(=O)CC(N3CCN(S(=O)(=O)c4ccccc4)CC3)C2=O)cc1 (stereo unspecified),inactive
11,Cc1ccc2cc3cc(C(=O)NCCN4CCOCC4)oc3nc2c1,inactive
12,COc1cccc(NC(=O)N2CCC(N3CCCCC3)CC2)c1,inactive
13,S=C(c1ccc(N2CCOCC2)cc1)N1CCCCC1,inactive
14,CCOC(=O)c1ccc(N(CC(=O)NC2CCCC2)C(=O)CNC(=O)c2ccco2)cc1,inactive
15,CCN(CC)CCCNS(=O)(=O)c1ccc(OC)cc1,inactive
16,CCCc1ccc(C(C)NC(=O)c2cnccn2)cc1 (stereo unspecified),inactive
17,CCC(C)(C)n1nnnc1C(c1ccc(OC)c(OC)c1)N1CCN(c2ccc(F)cc2)CC1 (stereo unspecified),inactive
18,Cc1nc2cc(NC(=O)N3c4ccccc4CC3C)ccc2o1 (stereo unspecified),inactive
19,COC(=O)c1ccc2c(c1)C(=O)N(C1CCCCC1)C2=O,inactive
20,O=C(NCCc1c[nH]c2ccccc12)c1cnc2n(c1=O)CCS2,inactive
21,COc1ccccc1C(O)P(=O)(OC(C)C)c1ccc(N(C)C)cc1 (stereo unspecified),inactive
22,CN(C)c1ccc(C2C3=C(CCCC3=O)OC3=C2C(=O)CCC3)cc1,inactive

row,Structure (SMILES),augmentation
1,Cc1cc(C)c2c(n1)nn1c(C3CC3)cc(C(F)(F)F)nc21,inactive
2,Cc1ccc(CN2C(=O)CCC2C(=O)NCC2CCCO2)cc1 (stereo unspecified),inactive
3,CC1=C(C(=O)OC2CCCC2)C(c2ccc(C)o2)C2=C(CC(c3cccs3)CC2=O)N1 (stereo unspecified),inactive
4,CCCCOc1ccc(CSc2n[nH]c(C)n2)cc1,inactive
5,O=C(CSc1nnc(-c2ccccc2)o1)N1CCc2ccccc2C1,inactive
6,O=c1oc2c3c4c(cc2s1)CCCN4CCC3,inactive
7,O=C(CSc1nnc(-c2ccncc2)o1)Oc1ccccc1,inactive
8,CCCCn1c(SCc2cccnc2)nc2c1c(=O)n(C)c(=O)n2C,inactive
9,CCc1cc2ccc(C)cc2nc1SCC(=O)N1CCN(C(=O)c2ccco2)CC1,inactive
10,COc1ccc(OC)c(NC(=O)C2C3CC4OC(=O)C2C4C3)c1 (stereo unspecified),inactive
11,CCCc1[nH]nc2c1C(c1cccc(OC(=O)c3ccco3)c1)C(C#N)=C(N)O2 (stereo unspecified),inactive
12,Cc1cc(NC(=O)CCCN2C(=O)c3cccnc3C2=O)no1,50.9% (active)
13,CCCCN(CCCC)C(=O)CN(C)S(=O)(=O)c1ccc2c(c1)n(C)c(=O)c(=O)n2C,inactive
14,COc1cc(-c2nc(S(=O)(=O)c3ccccc3)c(N3CCOCC3)o2)cc(OC)c1OC,inactive
15,CCC(=O)N1CCc2cc(S(=O)(=O)CCC(=O)Nc3c(C)n(C)n(-c4ccccc4)c3=O)ccc21,70.3% (active)
16,CC(C)N=c1cc2n(-c3ccc(Cl)cc3)c3ccccc3nc-2cc1Nc1ccc(Cl)cc1,74% (active)
17,COc1ccc(C(=O)CN2C3=NCCCN3c3ccccc32)cc1OC,71.2% (active)
18,COc1ccc(S(=O)(=O)Nc2ccc(S(=O)(=O)N3CCCCC3)cc2)cc1OC,inactive
19,N#CCCNCC1(c2ccccc2)CCCC1,inactive
20,COc1ccccc1-c1nc(SCc2ccccn2)n[nH]1,inactive
21,O=c1c2cn[nH]c2nc(SCc2ccc3c(c2)OCCO3)n1-c1ccccc1,inactive
22,Cc1nnc(NC(=O)CSc2nc3c(c(=O)n2C)SC(C)C3)s1 (stereo unspecified),inactive

row,Structure (SMILES),augmentation
1,O=C(O)CCC(=O)c1c[nH]c2ccccc12,inactive
2,CC(=O)Nc1cc(N2C(=O)CCC2=O)ccc1Cl,inactive
3,CC(=O)c1cccc(NC(=O)N2C3CCC2CC(O)(c2cccnc2)C3)c1 (stereo unspecified),inactive
4,CCc1ccccc1NC(=O)C(CC)Sc1nc2cc3c(cc2c(=O)n1Cc1ccco1)OCO3 (stereo unspecified),inactive
5,c1ccc(Cn2nnnc2C(c2cccs2)N2CCSCC2)cc1 (stereo unspecified),inactive
6,Nc1nc(N2C(=O)C3CC=CCC3C2=O)nn1-c1ccccc1 (stereo unspecified),inactive
7,O=C(CCN1C(=O)COc2ccccc21)NCCN1CCN(c2cccc(Cl)c2)CC1,inactive
8,CCOC(=O)C1=C(C)NC2=C(C(=O)CC(C)(C)C2)C1c1ccc(N(C)C)cc1 (stereo unspecified),inactive
9,CCOC(=O)C1=C(C)NC(=O)NC1c1ccc(OCCO)c(OC)c1 (stereo unspecified),inactive
10,Cc1cccc(NC(=O)CC2CCC2)c1,inactive
11,COc1ccc(S(=O)(=O)NCCCN2CCOCC2)c2ccccc12,inactive
12,CCCC(=O)Nc1cc(C)c(NC(=O)c2ccccn2)cn1,inactive
13,CCOC(=O)NC(c1ccccc1)C1CCCCC1=O (stereo unspecified),inactive
14,COc1cccc(NC(=O)CN2CCN(c3ccccc3F)CC2)c1,inactive
15,O=C(O)c1ccc2c3c(ncnc13)-c1ccccc1C2=O,inactive
16,O=C(Nc1nc(-c2ccc(S(=O)(=O)N3CCCCCC3)cc2)cs1)c1cccs1,inactive
17,CN(C)c1ccc(/C=C/c2ccncc2)cc1,42.9% (active)
18,CCOc1ccc(N(C(C)=O)C2C=CS(=O)(=O)C2)cc1 (stereo unspecified),inactive
19,Cc1cccnc1NC(=O)CCCN1C(=O)c2ccccc2C1=O,inactive
20,c1ccc2nc(-c3nc4ccccc4[nH]3)ccc2c1,inactive
21,CC(C)n1nc(C(=O)Nc2nc3ccc(S(C)(=O)=O)cc3s2)c2ccccc2c1=O,inactive
22,CCOc1ccccc1C(=O)Nc1nnc(CC)s1,inactive

row,Structure (SMILES),augmentation
1,O=C(Nc1ccc2nc(-c3cccs3)[nH]c2c1)c1ccco1,72.4% (active)
2,CC1CCN(C(=O)c2ccc(C(=O)N3CCC(C)CC3)cc2)CC1,inactive
3,c1coc(Cn2nnnc2CN2CCN(C3CCCC3)CC2)c1,inactive
4,COCCn1c(-c2ccc(OC)c(OC)c2)nc2ccccc21,100% (active)
5,CCN1CCN(c2nc(C)nc3c2sc(=S)n3C)CC1,inactive
6,Oc1cccc(C=NCc2ccccc2)c1O,61.8% (active)
7,CCCC(=O)Nc1cc(C)c2c(=O)oc3ccccc3c2n1,inactive
8,O=c1cc(C(F)F)oc2c1ccc1ccccc12,97% (active)
9,CC(=O)Nc1ccc(N2CCN(Cc3ccccc3F)CC2)cc1,inactive
10,Cc1ccnc(SCCn2c(N3CCCCC3)nc3c2c(=O)n(C)c(=O)n3C)n1,inactive
11,O=c1oc2c3c4c(cc2cc1-c1nc2ccccc2[nH]1)CCCN4CCC3,100% (active)
12,CCOC(=O)c1[nH]c2ccccc2c1NC(=O)C(CC)CC,inactive
13,Cc1cc(=O)n2nc(N3CCCC(C(=O)N4CCc5ccccc54)C3)sc2n1 (stereo unspecified),inactive
14,CCCCn1nnc(NC(=O)c2cc3ccccc3o2)n1,inactive
15,COc1cccc(NC(=O)CSc2nnc(-c3cccs3)n2C)c1,inactive
16,Cc1ccc(S(=O)(=O)NC(=O)c2cc(C)n(CCCn3ccnc3)c2C)cc1,inactive
17,CCN(CC)c1ccc2cc(-c3nc4ccccc4[nH]3)c(=O)oc2c1,100% (active)
18,CCCSc1nnc(N2C(=O)CC(c3ccsc3)C3=C2CCCC3=O)s1 (stereo unspecified),inactive
19,CCOC(=O)C1CN(S(=O)(=O)c2ccc(C)cc2)CCN1S(=O)(=O)c1ccc(C)cc1 (stereo unspecified),inactive
20,COc1cc(NC(=O)CN(c2cc(C)cc(C)c2)S(=O)(=O)c2c(C)noc2C)cc(OC)c1,inactive
21,Cc1noc(C)c1COc1cccc(C(=O)Oc2ccc3c(c2)OCO3)c1,inactive
22,CCC(=O)N1CCc2cc(S(=O)(=O)CCC(=O)Nc3ccc(C)c(F)c3)ccc21,inactive

row,Structure (SMILES),augmentation
1,COc1ccc(NC(=O)c2ccco2)cc1NC(=O)c1cccs1,inactive
2,c1ccc(CN2C3=NCCCN3c3ccccc32)cc1,inactive
3,CCN(CC)c1ccc2cc(NC(=O)CCC(=O)O)c(=O)oc2c1,inactive
4,O=C(CCSc1nc(-c2ccco2)cc(C(F)(F)F)n1)NCCc1ccccc1,inactive
5,COc1ccc(-c2nnc(SCC(=O)NC(C)c3ccccc3)o2)cc1 (stereo unspecified),inactive
6,COC(=O)Cc1c(C)c2ccc(OCC(=O)N3CCOCC3)cc2oc1=O,inactive
7,COc1ccc(S(=O)(=O)NCc2ccc(C(=O)O)cc2)cc1,inactive
8,O=C(NCCN1CCOCC1)NC1(C(F)(F)F)Oc2ccc(Cl)cc2O1 (stereo unspecified),inactive
9,COc1cccc(C2C(C(=O)c3cccs3)=C(O)C(=O)N2CCCn2ccnc2)c1OC (stereo unspecified),inactive
10,CCOc1ccccc1C(=O)NC(C)c1ccc2c(c1)OCO2 (stereo unspecified),inactive
11,COc1cccc(CNC(=O)C2CCN(S(=O)(=O)c3ccc(F)cc3)CC2)c1,inactive
12,CCOC(=O)C1=C(c2ccccc2)NC(=O)NC1c1ccc(N(C)C)cc1 (stereo unspecified),63.8% (active)
13,CSc1nc2c(ccc3ccccc32)o1,inactive
14,O=c1c2[nH]c3ccccc3c2ncn1CCCn1ccnc1,inactive
15,CCOc1cc(N2CCOCC2)c(OCC)cc1NC(=O)CSc1cccc[n+]1[O-],inactive
16,CCOC(=O)N1CCN(C(=O)COc2ccc(Br)cc2Cl)CC1,61.2%
17,Cc1ccn2cc(CCNC(=O)CC(C)(C)C)nc2c1,inactive
18,COc1ccc(CN2C(=O)c3ccccc3C2C(=O)NC2CCCC2)c(OC)c1 (stereo unspecified),inactive
